The term AC50 denotes the concentration giving half of the maximal activity seen.

About 5,800 (36%) of roughly 16,000 compounds were called active. About 23% were inconclusive and are not listed. Calls follow the shape of the dose curve; as a rule, active = well fitted curve in the direction sought with a large enough effect; inconclusive = small, poorly fitted or top-dose-only effect, or effect the other way; inactive = no such curve, though single readings can be large or run the other way. Some of the results follow.

28 molecules from PubChem BioAssay AID1851 (National Center for Advancing Translational Sciences (NCATS), 2009) can be followed below.
% is scaled to controls: 0 for no effect and ±100 for the full control effect.

Sequence of Cytochrome P450 2C19 (Homo sapiens) (P33261 whole entry, looked up): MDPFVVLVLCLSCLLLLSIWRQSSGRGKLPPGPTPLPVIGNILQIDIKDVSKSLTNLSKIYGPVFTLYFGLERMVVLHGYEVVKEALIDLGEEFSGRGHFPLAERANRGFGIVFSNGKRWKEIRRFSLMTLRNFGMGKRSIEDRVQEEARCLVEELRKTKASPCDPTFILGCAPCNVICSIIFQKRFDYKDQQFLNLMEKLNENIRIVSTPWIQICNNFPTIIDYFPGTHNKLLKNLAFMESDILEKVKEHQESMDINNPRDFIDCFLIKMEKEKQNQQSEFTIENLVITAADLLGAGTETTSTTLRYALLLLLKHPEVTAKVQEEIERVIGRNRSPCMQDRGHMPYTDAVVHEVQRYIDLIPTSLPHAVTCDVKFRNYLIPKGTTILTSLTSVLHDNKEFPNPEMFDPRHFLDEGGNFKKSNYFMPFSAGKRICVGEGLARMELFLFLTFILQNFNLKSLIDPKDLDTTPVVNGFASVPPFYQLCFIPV

This assay has as its target Cytochrome P450 2C19 (Homo sapiens) (UniProt P33261). Kind of assay: Cytochrome panel assay with activity outcomes. The note with it: recombinant CYP, pro-luciferin dealkylation, luminescence, p450-cyp2c19; series mostly up to 57.1 µM.
As for `Nc1ccccc1Oc1ncc(C(F)(F)F)cc1Cl`, the AC50 was 7.94 µM (active). In the case of `O=C(Oc1ccccc1)N1CCC2(CC1)CCN(c1ccncc1)CC2`, the AC50 entry is “inactive”. Still for that read-out and setting: as for `O=C(N/N=C/C=C/c1ccc([N+](=O)[O-])cc1)c1cccs1`, the entry is “inactive”; as for `c1ccc(Nc2nc(-c3cccnc3)nc3ccccc23)cc1`, “inactive”.

As to `CCOc1ccc(N/N=C(/C#N)C(N)=O)cc1`, the AC50 is 4.47 µM (active). Regarding `Cc1ccc(-n2nnnc2-c2cnc3ccc(Cl)cc3c2-c2ccccc2)cc1`, the concentration at half-maximal activity (AC50) is 7.94 µM (active). Regarding `CN1CCCC[C@@H]1CCN1c2ccccc2Sc2ccc(S(C)=O)cc21` (stereo partly drawn), the AC50 entry is “inactive”. Same read-out and setting: as for `COCC(=O)N1CCC2(CCCN(c3cccc(-c4ccccc4)c3)C2)CC1`, the figure is 15.8 µM (active); as for `CC(=O)O[C@]1(C(C)=O)CC[C@@H]2[C@@H]3C=C(Cl)C4=CC(=O)[C@H]5C[C@@H]5[C@]4(C)[C@H]3CC[C@]21C`, “inactive”; as for `Cc1ccccc1-c1nc(CS(=O)CC(=O)NCCN2CCN(Cc3ccccc3)CC2)c(C)o1` (stereo not drawn), 17.8 µM (active). Regarding `CCC(=O)N1CCN(C(=O)c2ccccc2)CC1`, the AC50 entry is “inactive”.

Turning to `COc1ccc(-c2nc3cnc(N4CCNCC4)nc3n(C)c2=O)cc1`, the AC50 entry is “inactive”. Still for that read-out and setting: as for `COc1ccc(Nc2ncnc3sc(-c4ccccc4)cc23)cc1`, the figure is 3.16 µM (active). `Cc1ccc(S(=O)(=O)N[C@@H](CCc2ccccc2)CC(=O)C(C)(C)C)cc1`: the half-maximal activity concentration (AC50) is 1.58 µM (active). For the molecule `COc1ccccc1-c1nc(N2CCN(C)CC2)c2ccccc2n1`, the AC50 entry was “inactive”. Turning to `O=C(Cc1cccs1)N/N=C/C(Br)=C/c1ccccc1`, the AC50 was 7.08 µM (active). Regarding `CC1(C)OC[C@@H]2O[C@H](n3cnc4c(N)nc(Cl)nc43)[C@@H](OS(C)(=O)=O)[C@@H]2O1`, the activity, negative = inhibition is 8% [at 11.4 µM] (inactive). In the case of `CC[C@H]1C(=O)OC[C@H]1Cc1cncn1C`, the AC50 entry was “inactive”. As for `CCCC(=O)N=C1SC2CS(=O)(=O)CC2N1c1ccc(CC)cc1` (stereo not drawn), the half-maximal activity concentration (AC50) is 7.08 µM (active). Same read-out and setting: as for `CNc1ccnc(-c2ccccc2CN(C)C)n1`, the entry is “inactive”; as for `CN(CCc1ccc(Cl)c(Cl)c1)CCN1CCCCCC1`, “inactive”. On to `Cc1cc(C)c(O)c(Cc2cccc(Cc3cc(C)cc(C)c3O)c2O)c1`, for which the activity, negative = inhibition is 8% [at 11.4 µM] (inactive). Consider `CC1=NN(c2ccc(C)cc2C)C(=O)C1C(c1ccccc1)C1C(=O)N(c2ccc(C)cc2C)N=C1C` (stereo not drawn), for which the AC50 was 4.47 µM (active).

On to `N#CC(CC(=O)O)=C(c1ccccc1)c1ccccc1`, for which the activity, negative = inhibition was 5.19% [at 11.4 µM] (inactive). Turning to `CC(=O)c1c(C(C)=O)c(C)n(NC(=O)c2ccncc2)c1C`, the AC50 was 0.2 µM (active). In the case of `CN(C)Cc1ccccc1-c1cncnc1NC1CC1`, the AC50 result is “inactive”. Still for that read-out and setting: as for `COc1cc(/C=C(/C#N)c2nc3ccccc3[nH]2)ccc1OCC(=O)Nc1ccccc1C`, the figure is 4.47 µM (active). As for `CC1(C)S[C@@H]2[C@H](C(=O)O)N=C(Cc3ccccc3)N2[C@H]1C(=O)O`, the activity, negative = inhibition is 28.2% [at 11.4 µM] (inactive).
